Results reported in PubChem BioAssay.

Assays:
[1] = test system: Botulinum neurotoxin type F light chain protease (Clostridium botulinum); assay: Botulinum neurotoxin type F light chain protease inhibition, multiplex microsphere flow cytometry, validation set (AID 588459); settings: multiplex microsphere protease substrate cleavage assay, at 10 µM, active compounds read high
[2] = target: Botulinum neurotoxin type A (Clostridium botulinum) (UniProt P0DPI0); assay: BoNT/A light chain protease inhibitors, biochemical, multiplex microsphere flow cytometry, validation set (AID 588460); settings: at 10 µM, active compounds read high
[3] = target: Lethal factor (Bacillus anthracis) (UniProt P15917); assay: Lethal factor protease inhibitors, Bacillus anthracis, multiplex microsphere cleavage assay, validation set (AID 588461); settings: flow cytometry, at 10 µM, active compounds read high

Measured: inhibition

CC1(C)CC(=O)c2cc(O)ccc2O1
inactive: [1] 2% | [2] 0.1% | [3] -2.1%

CC(=O)O[C@]1(C(C)=O)CC[C@H]2[C@@H]3C[C@H](C)C4=CC(=O)CC[C@]4(C)[C@H]3CC[C@@]21C
inactive: [1] 0.4% | [2] -1.6% | [3] -5.5%

COc1ccc(-c2coc3cc(OC(=O)N4CCOCC4)ccc3c2=O)cc1
inactive: [1] 4.3% | [2] -1.4% | [3] -0.4%

CC1(C)Cc2ccccc2-c2n[nH]c(=S)n21
inactive: [1] -0.3% | [2] 0.5% | [3] 1.7%

COc1cccc(OC)c1C(=O)NCCSC1CCCCC1
inactive: [1] 1.4% | [2] 0% | [3] 5.6%

CC1(C)CC(NC(=O)C23CCC(C)(C(=O)C2=O)C3(C)C)CC(C)(C)N1 (stereo unspecified)
inactive: [1] 2.9% | [2] -0.7% | [3] -4.5%

Cc1oc2c(C)c3oc(=O)c4c(c3cc2c1C)CCCC4
inactive: [1] 0.8% | [2] -0.2% | [3] 1.3%

C#C[C@]1(O)CC[C@H]2[C@@H]3CCc4cc(O)ccc4[C@H]3CC[C@@]21C
inactive: [1] -3.8% | [2] -2.8% | [3] 6.8%

CCOC(=O)c1ccc(N2C(=O)C(CC(N)=O)N(CCc3ccc(OC)c(OC)c3)C2=S)cc1 (stereo unspecified)
inactive: [1] 2% | [2] 1.1% | [3] -0.3%

N#C/C(=C/c1ccccc1)C(=O)NCc1ccccc1
inactive: [1] 5.2% | [2] 0.1% | [3] -7.6%

CC(=O)N(CCC1(c2ccc(C)cc2)CCOC(C(C)C)C1)Cc1ccco1 (stereo unspecified)
inactive: [1] -5.3% | [2] 0% | [3] -7.5%

CN(CCCN1CCOCC1)Cc1cn(C)nc1-c1ccccc1F
inactive: [1] 0% | [2] -0.8% | [3] -6.1%

C=C(C)c1nc2cc(OC)c(OC)cc2c(=O)o1
inactive: [1] -7.9% | [2] -1.3% | [3] 0.1%

O=c1c2ccccc2nnn1Cc1cccc2ccccc12
inactive: [1] 0.5% | [2] 0.7% | [3] -9.5%

COc1cc(OC)c(C2C(C#N)=C(N)OC3=C2C(=O)CC(C)(C)C3)cc1OC (stereo unspecified)
inactive: [1] -2.6% | [2] 0.8% | [3] 4.6%

O=C(NC1CCCCC1)c1cc2nc(-c3ccco3)cc(C(F)(F)F)n2n1
inactive: [1] 2.6% | [2] 1.2% | [3] 0.5%

O=C(O)CC(O)C(=O)O (stereo unspecified)
inactive: [1] -3.1% | [2] -0.9% | [3] 3.8%

NC(N)=N/N=C/c1ccc(OS(=O)(=O)c2ccccc2)cc1
inactive: [1] -5.1% | [2] -1.5% | [3] -1.4%

COc1ccc(-c2nnc(-c3cc4c(ccc5ccccc54)oc3=O)o2)cc1
inactive: [1] -0.8% | [2] 0.4% | [3] -1.7%

CCN(CC)C(=O)N1CCN(C)CC1
inactive: [1] -3.4% | [2] -0.7% | [3] 4.2%

CC(=O)N(C(C)=O)c1nc2nc(C)cc(C)n2n1
inactive: [1] 5.2% | [2] 0.6% | [3] 1.4%

COc1ccc(C2NC(=O)c3ccccc3N2)cc1OC (stereo unspecified)
inactive: [1] -2.5% | [2] -0.1% | [3] -2.9%
